Screening data from PubChem BioAssay.
Pf apPOL inh – Pf-apPOL DNA polymerase inhibition; inhibition, % at 10 µM; Recombinant Pf-apPOL, molecular beacon fluorescence, 1.5 h; 0.25% of 210,000 active
mHTT-CaM PPI inh – inhibitors of human mutant huntingtin-calmodulin interaction; P42858; AlphaScreen His-mHTT/GST-CaM binding, luminescence; inhibition, % at 15 µM; 3.6% of 190,000 active
Numbers stand for hits. Most compounds without a hit are left out; they make up all but 3.5% or so of the library. Cut-off read from the data, not from the text of the source: active = inhibition above about 50%; inactive = the rest.

`O=C(CSc1nccn1-c1ccc([N+](=O)[O-])cc1)Nc1cc(C(F)(F)F)ccc1Cl` gave Pf apPOL inh inactive and mHTT-CaM PPI inh 51.0.
For Oc1ccc(/C=N/Nc2nccnc2Cl)c(O)c1 the results were mHTT-CaM PPI inh active.
Cc1ccc2c(c1)NC(c1ccc([N+](=O)[O-])cc1)C1CC=CC21 (stereo not given) was read as Pf apPOL inh inactive and mHTT-CaM PPI inh inactive.
For CC1=C([N+](=O)[O-])C(c2ccccc2)N(C)C(=O)N1C (stereo not given) the results were Pf apPOL inh inactive and mHTT-CaM PPI inh inactive.
`CCN1C(=O)c2ccccc2Oc2ccc(C(=O)N3CCCCCC3)cc21` gave Pf apPOL inh inactive and mHTT-CaM PPI inh inactive.
CCc1cc(C(=O)Nc2ccc(F)c(C)c2)no1 was read as Pf apPOL inh inactive and mHTT-CaM PPI inh inactive.
COCC(=O)Nc1cc(OC)c(NC(=O)c2ccccc2)cc1OC was read as Pf apPOL inh inactive and mHTT-CaM PPI inh inactive.
`COC(=C(Cl)Cl)C(=C1NCCCN1)[N+](=O)[O-]` gave Pf apPOL inh inactive and mHTT-CaM PPI inh inactive.
For COc1ccc(NC(=O)N2CCCC3(C2)Nc2ccccc2NC3=NC(C)(C)C)c(C)c1 (stereo not given) the results were Pf apPOL inh inactive and mHTT-CaM PPI inh inactive.
COc1ccc(CN2CCC(C(=O)N3CCN(Cc4ccccc4)CC3)CC2)cc1OC was read as Pf apPOL inh inactive and mHTT-CaM PPI inh inactive.
O=C(Nc1ccc(Cl)cc1)c1cc(S(=O)(=O)NCc2ccccc2Cl)ccc1F was read as Pf apPOL inh 84 and mHTT-CaM PPI inh inactive.
For O=C(NCc1ccccc1)N1CCC2(CC1)Nc1ccccc1-n1cccc12 the results were Pf apPOL inh inactive and mHTT-CaM PPI inh 71.2.
For COc1cc(/C=C2/SC(N3CCC(C(N)=O)CC3)=NC2=O)ccc1O the results were Pf apPOL inh inactive and mHTT-CaM PPI inh inactive.
COc1ccc(C2C=C(c3ccc(F)cc3)Nc3nnnn32)c(OC)c1 (stereo not given) was read as Pf apPOL inh inactive and mHTT-CaM PPI inh inactive.
For CN1C(=O)C(O)(CC(=O)c2ccc(F)cc2)c2ccccc21 (stereo not given) the results were Pf apPOL inh inactive and mHTT-CaM PPI inh inactive.
For COc1ccc(OCc2nc(C#N)c(NCc3ccc(F)cc3)o2)cc1 the results were Pf apPOL inh inactive and mHTT-CaM PPI inh inactive.
Screening Cn1nc(-c2nc(C3CC3)no2)c2c1CCN(C(=O)Nc1ccc(Cl)cc1)C2 returned Pf apPOL inh inactive and mHTT-CaM PPI inh 63.
For COc1ccccc1N1CCN2c3ccccc3CC(C(=O)NC3CC3)C2C1 (stereo not given) the results were Pf apPOL inh inactive and mHTT-CaM PPI inh inactive.
For CSc1nnc2c(n1)OC(c1ccc(Br)s1)Nc1ccccc1-2 (stereo not given) the results were Pf apPOL inh inactive and mHTT-CaM PPI inh 57.
Screening CN(C)/C=C/c1c(C=O)c2cc([N+](=O)[O-])ccc2n1C returned Pf apPOL inh inactive and mHTT-CaM PPI inh 99.8.
Screening Cc1ccc(CN2CCN(C3CCN(C(=O)Nc4ccc(C)c(C)c4)CC3)C2=O)cc1 returned Pf apPOL inh inactive and mHTT-CaM PPI inh inactive.
Screening c1ccc(Cn2cnnc2C2CCCN(Cc3ccccn3)C2)cc1 (stereo not given) returned Pf apPOL inh inactive and mHTT-CaM PPI inh 94.
Screening CCC(=O)Nc1ccc(O)c(-c2nc3cc(C)ccc3o2)c1 returned Pf apPOL inh 54 and mHTT-CaM PPI inh inactive.
For CCn1c(C2CCN(C(=O)c3ccc(F)c(Cl)c3)C2)nc2cccnc21 (stereo not given) the results were Pf apPOL inh inactive and mHTT-CaM PPI inh inactive.
For CCN(CC)C(=O)c1cc2c(n1C)CCN(Cc1ccc(F)cc1)C2 the results were Pf apPOL inh inactive and mHTT-CaM PPI inh inactive.
`CC(C)Cn1cc2c3c(cccc31)CN(C(=O)c1ccncc1)CC2` gave Pf apPOL inh inactive and mHTT-CaM PPI inh 55.
O=C(Nc1nc(-c2ccccc2)cs1)c1ccncc1 was read as Pf apPOL inh inactive and mHTT-CaM PPI inh inactive.
For COCc1[nH]nc2c1C(c1cccs1)C(C#N)=C(N)O2 (stereo not given) the results were mHTT-CaM PPI inh inactive.
Screening O=C(/C=C/c1ccccc1)NC(Nc1cccnc1)C(Cl)(Cl)Cl (stereo not given) returned Pf apPOL inh inactive and mHTT-CaM PPI inh inactive.
`CCc1nc2ccccc2n1S(=O)(=O)c1ccc(C)c([N+](=O)[O-])c1` gave Pf apPOL inh inactive and mHTT-CaM PPI inh inactive.
O=S(=O)(NCCOc1ccc(-c2cccs2)nn1)c1ccc(Cl)s1 was read as Pf apPOL inh inactive and mHTT-CaM PPI inh inactive.
Screening Cc1nc(C(=O)Nc2ccc3c(c2)C(=O)N(C)CCO3)cs1 returned Pf apPOL inh inactive and mHTT-CaM PPI inh inactive.
`N#CCCC1(CCC#N)c2ccccc2-c2ncccc21` gave Pf apPOL inh inactive and mHTT-CaM PPI inh inactive.
Screening O=C(Nc1cccc(-c2ccc(N3CCOCC3)nn2)c1)c1ccc2nsnc2c1 returned Pf apPOL inh inactive and mHTT-CaM PPI inh inactive.
Cn1c(SCC(=O)n2c3c(c4ccccc42)CCCC3)nnc1-c1ccc(N)cc1 was read as Pf apPOL inh inactive and mHTT-CaM PPI inh inactive.
For Cc1oc2ccc(OCc3ccccc3)cc2c1C(=O)O the results were Pf apPOL inh inactive and mHTT-CaM PPI inh inactive.
Screening COc1ccc2nc(NC(=O)CCCOc3ccccc3)sc2c1 returned Pf apPOL inh inactive and mHTT-CaM PPI inh inactive.
O=C(Cc1nc(-c2ccccn2)n[nH]1)Nc1ccc(Cl)cc1 was read as Pf apPOL inh inactive and mHTT-CaM PPI inh 67.5.
For Cn1nc(COc2ccc(F)cc2)c2c1CCN(C(=O)Nc1cccc(C(F)(F)F)c1)C2 the results were Pf apPOL inh inactive and mHTT-CaM PPI inh 59.
O=C(NCc1ccccc1F)c1ccc2c(=O)n3c(nc2c1)SCCC3 was read as Pf apPOL inh inactive and mHTT-CaM PPI inh inactive.
Screening CN(C)c1ccc(C(CNC(=O)C(=O)NCC2CCCO2)N2CCc3ccccc32)cc1 (stereo not given) returned Pf apPOL inh inactive and mHTT-CaM PPI inh 65.4.
`CCC(=O)NC(c1cccs1)c1cc([N+](=O)[O-])c2cccnc2c1O` (stereo not given) gave Pf apPOL inh inactive and mHTT-CaM PPI inh 100.0.
For c1ccc(CN2CCc3nc(Nc4ccc5c(c4)OCCO5)ncc3C2)cc1 the results were Pf apPOL inh inactive and mHTT-CaM PPI inh inactive.
CC(C)N1C(=O)C(C)(C(=O)Nc2cccc(Cl)c2)Oc2cccnc21 (stereo not given) was read as Pf apPOL inh inactive and mHTT-CaM PPI inh inactive.
Screening C#CCOc1c(Br)cc(/C=C2\C(=O)ON=C2C)cc1OCC returned Pf apPOL inh inactive and mHTT-CaM PPI inh inactive.
CCC(=O)N1CCC2(CC1)NC(C)C(=O)N2CC(C)C (stereo not given) was read as Pf apPOL inh inactive and mHTT-CaM PPI inh inactive.
Cc1cc(F)ccc1NC(=O)Cc1nnc(-c2ccc3ncccc3c2)o1 was read as Pf apPOL inh inactive and mHTT-CaM PPI inh inactive.
Cc1ccc(-c2ccc(/C=C/[N+](=O)[O-])o2)c(Br)c1 was read as Pf apPOL inh inactive and mHTT-CaM PPI inh 79.1.
Screening Cc1cc(C(=O)N2CCCCCC2)nc2cc(-c3ccccn3)nn12 returned Pf apPOL inh inactive and mHTT-CaM PPI inh inactive.
